According to PubChem BioAssay:
Calls of active or inactive are those of the source.

How the values were obtained:
[1] = small molecules captured by biotinylated probe aFSTL3 – biochemical, small-molecule microarray, fluorescence 635/667, stem cell growth factor project, primary screen (AID 1064); details: higher = more signal;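 further: measures binding of the biotinylated anti-FSTL3 antibody to printed compounds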
[2] = binders from COS7 lysate, DM2A8 probe, primary screen, torsin A project, cell lysate, small-molecule microarray, fluorescence 635/667 (AID 1065); details: higher = more signal, COS7 lysate expressing mutant human TOR1A
[3] = small molecules captured by biotinylated probe aFGF2 – biochemical, small-molecule microarray, fluorescence 635/667, stem cell growth factor project, primary screen (AID 1067); details: higher = more signal;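 further: measures binding of biotinylated aFGF2 protein to printed compounds on slides; z-score merges feature fluorescence and signal-to-noise across triplicate slides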
[4] = small molecules captured by biotinylated probe aFGF10 – biochemical, small-molecule microarray, fluorescence 635/667, stem cell growth factor project, primary screen (AID 1071); details: higher = more signal;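 further: score merges 667 nm spot intensity and signal to noise from triplicate slides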
[5] = target: Neurogenic locus notch homolog protein 2 (Homo sapiens) (UniProt Q04721); assay: small molecules binding Notch2 protein – biochemical, small-molecule microarray, 635 nm fluorescence, stem cell growth factors, primary screen (AID 1073); details: higher = more signal
[6] = target: Pro-neuregulin-1, membrane-bound isoform (Homo sapiens) (UniProt Q02297); assay: small molecules binding neuregulin-1 protein – biochemical, small-molecule microarray, fluorescence 635/667, psychiatric disease protein project, primary screen (AID 1075); details: NRG1 binding, 635 nm fluorescence, higher = more signal;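 further: score combines 667 nm spot fluorescence with signal to noise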
[7] = test system: Neuregulin-1 EGF-like domain; assay: small molecules binding NRG1 EGF domain – biochemical, small-molecule microarray, 635 nm fluorescence, primary screen (AID 1081); details: higher = more signal;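 further: binding of the protein to compounds printed on small-molecule microarray slides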
[8] = FRG1 expression reporter modulators in myotubes – cell-based, C2C12 myotubes, firefly/Renilla luciferase, luminescence, FRG1 inhibition for FSHD, primary screen (AID 1084); details: FRG1 promoter luciferase, higher = more signal, called active from +8 up or from −8 down
[9] = small molecules captured by biotinylated probe aFST – biochemical, small-molecule microarray, fluorescence 635/667, stem cell growth factor project, primary screen (AID 1086); details: higher = more signal;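 further: score merges 667 nm fluorescence with signal-to-noise of each printed compound spot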
[10] = binders of probe aHhip on microarray, primary screen, stem cell growth factor project, biochemical, small-molecule microarray, fluorescence 635/667 (AID 1087); details: higher = more signal;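 further: score merges spot fluorescence at 667nm with spot signal to noise ratio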

Chain of Neurogenic locus notch homolog protein 2 (Homo sapiens) (Q04721 whole entry, looked up, canonical isoform): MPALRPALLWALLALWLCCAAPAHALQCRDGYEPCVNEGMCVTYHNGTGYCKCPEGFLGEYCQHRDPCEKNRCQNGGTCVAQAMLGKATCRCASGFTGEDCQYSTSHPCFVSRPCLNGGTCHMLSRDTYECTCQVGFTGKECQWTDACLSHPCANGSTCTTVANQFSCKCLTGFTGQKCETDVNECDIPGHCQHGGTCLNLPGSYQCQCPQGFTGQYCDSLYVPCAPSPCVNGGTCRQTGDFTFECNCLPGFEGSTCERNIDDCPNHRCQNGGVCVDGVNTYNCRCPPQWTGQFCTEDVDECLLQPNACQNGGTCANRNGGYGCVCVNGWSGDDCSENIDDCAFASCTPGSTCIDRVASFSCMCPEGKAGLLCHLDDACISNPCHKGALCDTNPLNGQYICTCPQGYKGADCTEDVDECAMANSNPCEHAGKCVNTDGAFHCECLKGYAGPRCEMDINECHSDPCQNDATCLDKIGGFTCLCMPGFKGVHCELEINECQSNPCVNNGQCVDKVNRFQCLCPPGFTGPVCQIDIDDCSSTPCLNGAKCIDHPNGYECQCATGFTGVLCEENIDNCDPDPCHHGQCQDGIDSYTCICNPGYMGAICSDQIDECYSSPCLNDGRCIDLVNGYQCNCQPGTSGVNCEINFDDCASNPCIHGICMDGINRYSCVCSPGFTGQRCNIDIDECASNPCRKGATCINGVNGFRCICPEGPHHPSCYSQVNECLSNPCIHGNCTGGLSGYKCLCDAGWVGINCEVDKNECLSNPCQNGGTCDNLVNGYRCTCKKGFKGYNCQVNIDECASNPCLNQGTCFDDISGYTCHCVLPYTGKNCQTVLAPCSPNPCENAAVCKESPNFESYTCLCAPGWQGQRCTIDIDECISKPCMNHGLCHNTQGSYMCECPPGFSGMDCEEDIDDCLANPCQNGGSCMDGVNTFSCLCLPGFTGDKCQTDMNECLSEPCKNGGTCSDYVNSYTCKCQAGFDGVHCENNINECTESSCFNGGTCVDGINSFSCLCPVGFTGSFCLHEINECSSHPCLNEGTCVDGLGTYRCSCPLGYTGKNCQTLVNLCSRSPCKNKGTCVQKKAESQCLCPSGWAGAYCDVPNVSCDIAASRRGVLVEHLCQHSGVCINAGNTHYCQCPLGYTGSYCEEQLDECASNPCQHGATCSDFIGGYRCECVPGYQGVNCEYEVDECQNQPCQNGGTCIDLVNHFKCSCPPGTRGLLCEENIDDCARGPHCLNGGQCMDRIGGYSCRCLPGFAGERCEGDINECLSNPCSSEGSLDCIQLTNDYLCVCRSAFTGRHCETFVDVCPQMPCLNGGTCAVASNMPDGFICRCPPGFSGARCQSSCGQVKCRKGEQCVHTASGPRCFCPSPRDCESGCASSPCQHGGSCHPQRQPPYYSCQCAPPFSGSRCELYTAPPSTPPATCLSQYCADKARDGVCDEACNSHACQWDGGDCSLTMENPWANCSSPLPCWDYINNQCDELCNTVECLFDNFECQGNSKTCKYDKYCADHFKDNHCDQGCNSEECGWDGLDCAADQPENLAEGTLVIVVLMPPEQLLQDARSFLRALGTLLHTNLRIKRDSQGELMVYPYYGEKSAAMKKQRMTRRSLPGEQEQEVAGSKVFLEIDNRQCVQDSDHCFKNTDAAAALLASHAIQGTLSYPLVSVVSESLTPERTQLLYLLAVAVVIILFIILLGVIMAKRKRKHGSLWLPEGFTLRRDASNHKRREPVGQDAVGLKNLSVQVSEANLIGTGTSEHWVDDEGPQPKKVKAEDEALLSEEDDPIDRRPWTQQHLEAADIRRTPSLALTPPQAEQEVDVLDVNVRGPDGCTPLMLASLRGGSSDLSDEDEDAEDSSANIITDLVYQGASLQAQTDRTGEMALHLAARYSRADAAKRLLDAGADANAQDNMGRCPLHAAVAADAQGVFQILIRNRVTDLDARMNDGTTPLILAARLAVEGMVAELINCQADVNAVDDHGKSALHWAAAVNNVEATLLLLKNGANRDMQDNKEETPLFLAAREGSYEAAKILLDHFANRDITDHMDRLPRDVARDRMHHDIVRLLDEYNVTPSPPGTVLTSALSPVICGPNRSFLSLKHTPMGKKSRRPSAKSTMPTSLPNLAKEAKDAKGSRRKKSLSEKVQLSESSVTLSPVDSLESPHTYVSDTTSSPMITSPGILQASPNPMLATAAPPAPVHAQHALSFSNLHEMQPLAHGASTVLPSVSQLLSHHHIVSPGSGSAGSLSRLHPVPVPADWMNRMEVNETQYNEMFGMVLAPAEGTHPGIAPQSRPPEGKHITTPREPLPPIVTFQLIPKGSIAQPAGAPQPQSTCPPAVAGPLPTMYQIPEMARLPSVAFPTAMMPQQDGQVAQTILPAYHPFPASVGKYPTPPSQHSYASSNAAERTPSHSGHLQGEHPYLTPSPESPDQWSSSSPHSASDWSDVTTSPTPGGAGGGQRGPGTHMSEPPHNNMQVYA
Chain of Pro-neuregulin-1, membrane-bound isoform (Homo sapiens) (Q02297 whole entry, looked up, the tested form may be a part, canonical isoform): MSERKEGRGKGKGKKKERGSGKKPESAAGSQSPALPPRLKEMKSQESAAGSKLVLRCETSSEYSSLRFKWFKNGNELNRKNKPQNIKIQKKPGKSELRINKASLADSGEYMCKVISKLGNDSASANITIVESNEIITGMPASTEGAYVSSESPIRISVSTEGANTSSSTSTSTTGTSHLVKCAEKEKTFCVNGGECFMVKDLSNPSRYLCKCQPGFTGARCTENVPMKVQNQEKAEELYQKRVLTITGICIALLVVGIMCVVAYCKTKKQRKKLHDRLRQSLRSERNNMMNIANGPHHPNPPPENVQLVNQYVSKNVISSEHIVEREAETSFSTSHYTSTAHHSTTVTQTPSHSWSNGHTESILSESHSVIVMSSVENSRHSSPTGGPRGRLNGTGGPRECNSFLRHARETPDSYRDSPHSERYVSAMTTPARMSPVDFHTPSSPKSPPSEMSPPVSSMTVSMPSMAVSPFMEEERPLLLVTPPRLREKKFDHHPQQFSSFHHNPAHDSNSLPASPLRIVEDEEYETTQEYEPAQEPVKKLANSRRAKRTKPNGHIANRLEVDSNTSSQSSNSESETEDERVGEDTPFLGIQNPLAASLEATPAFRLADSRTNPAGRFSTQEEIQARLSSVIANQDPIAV

Row | Structure (SMILES) | composite z-score [1] | composite z-score [2] | composite z-score [3] | composite z-score [4] | composite z-score [5] | composite z-score [6] | composite z-score [7] | z-score [8] | composite z-score [9] | composite z-score [10]
1 | COC(=O)[C@@]1(Cc2ccc(OC)cc2)[C@H]2c3cc(C(=O)N(C)C)n(Cc4ccc(C)c(F)c4F)c3C[C@H]2CN1C(=O)c1ccccc1 | 0.372 | 0.251 | 0.162 | 0.315 | 0.498 | 0.57 | 0.964 | 0.803 (inactive) | 0.588 | 0.21
2 | C#C[C@H](O[Si](C#Cc1ccccc1)(C(C)C)C(C)C)c1ccccc1 | -0.16 | -0.232 | -0.0956 | 0.125 | -0.677 | -0.328 | -0.305 | 1.15 (inactive) | -0.649 | -0.233
3 | CO[C@@H]1COC(=O)[C@H](C)NC(=O)CC=C[C@@H](C)[C@H](OC)COC(=O)[C@H](C)NC(=O)CC=C[C@H]1C | -0.348 | 0.395 | -0.112 | 0.269 | 0.208 | -0.0025 | 0.0912 | 0.0543 (inactive) | 0.0054 | -0.146
4 | CCN1C(C)=C(C(=O)OC)[C@@H](c2ccccc2)N2C(=O)[C@](O)(C(=O)OC)[C@@H](c3ccccc3)C(C(=O)c3ccccc3)=C12 | -0.14 | 0.36 | -0.0493 | 0.671 | 0.442 | 0.607 | 0.708 | -4.12 (inactive) | 0.0486 | 0.141
5 | COC(=O)C[C@H]1O[C@]2(C(=O)N(Cc3ccccc3)c3ccc(I)cc32)[C@@H](C)[C@@H]1[Si](C)(C)c1ccc(OC)cc1 | 0.224 | -0.529 | -0.22 | 0.262 | -0.385 | -0.121 | -0.241 | 0.184 (inactive) | -0.145 | -0.16
6 | COCCOC(=O)N1C(=O)[C@@]2(c3cc(C#CCC(C(=O)OC)C(=O)OC)ccc31)[C@H](C(=O)N1CCN(c3ncccn3)CC1)[C@H]1C(=O)O[C@H](c3ccccc3)[C@H](c3ccccc3)N1[C@@H]2c1ccc(O)cc1 | -0.0797 | 1.47 | 0.0051 | 0.579 | 1.08 | 1.07 | 1.2 | -0.24 (inactive) | -0.304 | 0.0623
7 | CC[C@H]1C2=C3C(CC[C@H]4C(OC)OC[C@](C)([C@@H]34)N(C(=O)OC(C)(C)C)C2)C(CO)C1CO (stereo not given in full) | 1.21 | 0.896 | 0.181 | 0.366 | 1.65 | 1.32 | 1.13 | -0.342 (inactive) | 1.87 | 0.0053
8 | CC1=C([C@H](O)CCc2ccccc2)[C@H](CO)[C@@H]2C(=O)N(Cc3ccccc3)C(=O)[C@@H]2C1 | -0.183 | 0.0897 | 0.0137 | 0.216 | 0.585 | 0.181 | -0.107 | -0.69 (inactive) | 0.0747 | -0.174
9 | C=C(CCCC)/C(=C/C[C@@H](OC(=O)c1ccncc1)c1ccc(CO)o1)c1cnc2ccccc2c1 | -0.297 | 0.702 | 0.0263 | 1.08 | 1.59 | 0.786 | 0.743 | -0.452 (inactive) | 0.972 | 0.224
10 | C=CC(=O)O[C@@H](Cc1ccccc1)[C@H]1C2C=CCCC=C2CN1Cc1cccc(Cl)c1 (stereo not given in full) | 0.32 | -0.32 | -0.123 | -0.682 | -0.657 | -0.518 | -1.2 | -1.44 (inactive) | -0.254 | 0.176
11 | O=C1O[C@H](c2ccccc2)[C@H](c2ccccc2)N2[C@H]1[C@@H](C(=O)Nc1nc3ccccc3s1)[C@]1(C(=O)Nc3ccc(C#CC4=CCCCC4)cc31)[C@H]2c1ccccc1OCCO | -0.572 | 0.255 | 0.0075 | 0.552 | 1.16 | 1.59 | 1.06 | 0.59 (inactive) | 0.459 | -0.0726
12 | C[N+](C)(C)CCCCNC(=O)[C@@H]1C[C@@H]2C(=O)N3CCC[C@H]3C(=O)N2[C@@H]1c1cccc(OCCO)c1 | -0.215 | 1.3 | -0.148 | 0.712 | -0.145 | 0.837 | 1.03 | 1.19 (inactive) | 0.209 | 0.171
13 | CCCC=C(CCC)[C@@H](NS(=O)(=O)c1ccc(C(F)(F)F)cc1)c1ccc(-c2ccccc2)cc1 | 0.357 | 0.0864 | 0.0407 | 0.309 | 1.5 | 0.801 | 1.02 | -0.001 (inactive) | 1.38 | 2.14
14 | O=[N+]([O-])c1ccc(C[n+]2ccc3ccc(O)cc3c2)o1 | -0.493 | 0.449 | -0.146 | 0.169 | 0.37 | 1.49 | 1.11 | 0.468 (inactive) | 0.147 | -0.411
15 | CCCCCCc1nc(-c2cc(C)c(OC)c(C)c2)cc2c1[Si](C(C)C)(C(C)C)O[C@H]2c1ccccc1 | -0.315 | -0.397 | -0.14 | -0.324 | -0.209 | -0.626 | -1.04 | 0.119 (inactive) | 0.0223 | 0.0505
16 | CN1C(=O)C2C=CC(C(O)C3CC=CCC3)N(Nc3ccccc3)C2C1=O (stereo not given) | 0.0125 | 1.54 | 0.0631 | 0.752 | 1.62 | 1.85 | 1.29 | 0.294 (inactive) | 0.733 | 0.382
17 | C/C(=N\O)C(=O)NCCCCCNC(=O)OCc1ccccc1 | -0.286 | 0.135 | -0.0711 | 0.418 | 0.475 | 0.0391 | 0.619 | 0.725 (inactive) | 0.271 | -0.226
18 | Cc1cc(C)c(C(O)C2C=CC3C(=O)N(C)C(=O)C3N2N2CCCCC2)c(C)c1 (stereo not given) | 0.0308 | 0.563 | 0.205 | 1.02 | 1.69 | 0.918 | 1.3 | 0.251 (inactive) | 1.27 | -0.206
19 | CC(C)N1CC=CC23O[C@@H]4/C=C\CCCOC(=O)C4[C@H]2C(=O)N(CCCCCO)[C@@H]3C1=O (stereo not given in full) | 0.378 | 2.29 | -0.226 | -1.52 | -2.17 | 1.16 | 0.665 | 0.561 (inactive) | -0.729 | 0.0176
20 | O=C1NC(=O)C2C1C=CC(C(O)C=Cc1ccc([N+](=O)[O-])cc1)N2Nc1ccccn1 (stereo not given) | -0.273 | 0.224 | 0.102 | 0.212 | 1.15 | -0.0777 | 0.966 | 0.126 (inactive) | -0.199 | -0.226
21 | CCCC/C=C/[C@H]([C@@H](O)Cc1ccccc1)N(CC#Cc1ccccc1)Cc1ccccc1Br | 1.22 | -0.37 | -0.21 | -1.17 | -0.749 | -0.169 | -0.291 | -0.506 (inactive) | -0.74 | -0.584
22 | CC1CC/C=C\[C@H]2OC34C=CCN(Cn5nnc6ccccc65)C(=O)[C@H]3N(C(C)CO)C(=O)[C@@H]4C2C(=O)O1 (stereo not given in full) | -0.0303 | -1.38 | -0.171 | -0.282 | -0.64 | 1.86 | 0.3 | -0.389 (inactive) | -0.134 | 0.0373
23 | COCCOC(=O)N1C(=O)[C@@]2(c3cc(C#CCCO)ccc31)[C@H](c1ccc(OCCO)cc1)N1[C@H](c3ccccc3)[C@H](c3ccccc3)OC(=O)[C@H]1[C@@H]2C(=O)NC[C@H](O)c1ccccc1 | -0.484 | 1.04 | -0.0628 | 0.889 | 1.4 | 1.12 | 1.25 | 0.504 (inactive) | 0.788 | 0.152
